{
  "source": "PubChem BioAssay (NCATS)",
  "note": "Results filed as inconclusive are left out. A number with no mark means an inactive call. Activity calls are given as the source filed them. Calls follow the shape of the dose curve; as a rule, active = well fitted cell-killing curve with a large enough effect; inconclusive = small, poorly fitted or top-dose-only effect; inactive = flat fitted curve, though single readings scatter. Potency is read from the fitted curve at half-maximal effect.",
  "data": [
    {"experiment": "Cellular viability qHTS for adrenocortical cancer (ACC) cell line NCI-H295R (AID 1963990); also: nearly all actives have a fitted effect of over 60% in size;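 as to activity change, negative = viability loss: 0% = DMSO only wells and -100% = full killing with cytotoxic reference compound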", "details": "CellTiter-Glo ATP luminescence, 48 h; series mostly up to 46.1 µM; activity change, negative = viability loss: at the top concentration", "procedure,_shortened": "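Luminescent ATP read-out (CellTiter-Glo, 20 min RT) after 48 h drug exposure of NCI-H295R cells; a titration up to 46 uM final. Data normalized to doxorubicin (100% inhibition) and DMSO (0%); 4-parameter fit gives IC50, max response.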", "units": {"activity change, negative = viability loss": "%"}, "values": [
      {"smiles": "CC(COc1ccccc1)NC(C)C(O)c1ccc(O)cc1", "note": "(centres undefined)", "activity change, negative = viability loss": 1.17},
      {"smiles": "Cc1ccc2ccc(Cl)cc2n1", "activity change, negative = viability loss": 0.355},
      {"smiles": "CCCCC1(COC(=O)CCC(=O)O)C(=O)N(c2ccccc2)N(c2ccccc2)C1=O", "activity change, negative = viability loss": -10.7},
      {"smiles": "CN1CCC(c2c(O)cc(O)c3c(=O)cc(-c4ccccc4Cl)oc23)C1CO", "note": "(centres undefined)", "Potency": "3.16 µM (active)"},
      {"smiles": "CN(C)CCCSc1ccccc1NC(=O)/C=C/c1ccccc1", "activity change, negative = viability loss": -9.87},
      {"smiles": "C=CC(=O)Nc1cccc(Nc2nc(Nc3ccc(OCCOC)cc3)ncc2F)c1", "Potency": "3.98 µM (active)"},
      {"smiles": "CCCCCCCCCCCCCCCCCC(=O)OCC(O)CO", "note": "(centres undefined)", "activity change, negative = viability loss": -18.1},
      {"smiles": "COc1ccc(N2C(=O)N(c3c(C)cccc3Cl)Cc3cnc(Nc4ccc(C5CCN(C)CC5)cc4OC)nc32)nc1", "Potency": "17.8 µM (active)"},
      {"smiles": "Cc1ccc(S(=O)(=O)Nc2cc(-c3ccc(C#N)s3)ccc2C)cc1", "Potency": "0.0316 µM (active)"}
    ]}
  ]
}
